SMILES strings stand for the structures. The panel holds about 83,000 compounds, 20% with a hit somewhere; the sample as a whole holds those more often.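 Negative percent growth values reflect cell death: -40 means 40% of the cells present at the start died, and -100 means all died.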 Activity calls are given as the source filed them. The calls were made as follows: active = growth percent below 10; inactive = the rest.

The test system of this experiment is MDA-MB-468 breast. As to the kind of experiment: NCI-60 one-dose screen, 48 h (100 = growth as untreated, 0 = no growth, -100 = all killed). Particulars: 10 µM unless noted.
With `N#CCCN(CCO)c1ccccc1`, the growth was 97.3% (inactive).
In the case of `O=C1Nc2ccc(Cl)cc2/C1=N/N=C(c1ccccc1)c1ccccc1` it was 107% (inactive); in that of `CC(=O)CC(=O)N(C)C`, 96.8% (inactive); in that of `COc1cc2cc(NCc3cccc(Cl)c3)nc(C)c2cc1OC`, 46.6% (inactive).
In the case of `C[C@@H]1C[C@H](N)C[C@H](c2ccncc2NC(=O)c2ccc(F)c(-c3c(F)cccc3F)n2)C1` it was 22.3% (inactive); in that of `O=C(N/N=C/c1ccc[nH]1)c1[nH]c2ccc(Br)cc2c1-c1ccccc1`, -0.633% (active); in that of `Cc1ccc(-c2nc(SCC(=O)N3CCN(c4cc5c(cc4F)c(=O)c(C(=O)O)cn5C4CC4)CC3)nc(Cl)c2C#N)cc1`, 95% (inactive).
The same measure for `CC(C)CCSc1nc(Nc2ccccc2)c(C#N)c(-c2ccccc2)n1`: 43.4% (inactive); for `CCOC(=O)NCCCC(=O)NCCc1ccccc1`: 105% (inactive).
In the case of `N/C(=N\N=C\c1cc2ccccc2s1)N/N=C/c1cc2ccccc2s1`, the growth is 122% (inactive).
In the case of `CN(C)c1ccc(-c2ccc3[nH]c(=O)nc(-c4ccccc4)c3c2)cn1` it was 42.4% (inactive); in that of `Cc1ccc(C(=O)Nc2ccc(CN3CCN(C)CC3)c(C(F)(F)F)c2)cc1C#Cc1cnc2cccnn12`, -85.9% (active).
On to `CC1(C)N=C(N)N=C(N)N1c1ccc(OCC(=O)Nc2ccccc2)c(Cl)c1`, for which the growth is 56.8% (inactive).
In the case of `CCCOc1cc2ccccc2cc1C(=O)Nc1nc(N)c2c(ccc3nccc32)[nH]1`, the growth is -64.7% (active).
In the case of `CCCCC/C=C/C(=O)CCc1ccc(O)c(OC)c1` it was 65.8% (inactive); in that of `Oc1ccc(CNNc2ccnc3c(O)cccc23)c2cccnc12`, 64.3% (inactive); in that of `CN1/C(=C\C=C\C2=[N+](C)c3ccccc3C2(C)C)C(C)(C)c2ccccc21`, -40.4% (active).
As to `O=C(N/N=C/c1ccccc1)C(Oc1ccccc1)c1ccccc1` (stereo not given), the growth is 80.2% (inactive).
In the case of `Brc1cccc(-c2cc(-c3ccc4c(c3)OCCO4)[nH]n2)c1` it was 2.79% [25 µM] (active); in that of `Clc1ccc(-n2cnc3c(Cl)ncnc32)cc1Cl`, 48.3% (inactive); in that of `COc1ccc(-c2cn[nH]c2-c2cc(OC)c(OC)c(OC)c2)cc1OCc1ccccc1`, -5.94% (active).
In the case of `Cc1ccc(OCc2occc2C(=O)N2CCOCC2)cc1` it was 103% (inactive); in that of `CC(=O)OC(OC(C)=O)C1CCCO1` (stereo not given), 99.5% (inactive).
With `CC(=O)O[C@H]1CC[C@]2(C)C3=C(C(=O)C[C@H]2C1(C)C)[C@]1(C)CC[C@H]([C@H](C)CCC(=O)O)[C@@]1(C)CC3=O`, the growth is 113% (inactive).
In the case of `NC(=O)NC(=O)/C=C/C(=O)OCCCl`, the growth was 88.5% (inactive).
In the case of `COc1cc2cc(CN3CCN(c4nccc(-c5ccc6ccccc6c5)n4)CC3)c(=O)[nH]c2cc1OC` it was 51.4% (inactive).
For `CCCC(=O)Oc1ccc(/C(=C(\C)c2ccc(OC)cc2)c2ccc(OCCN3CCCCC3)cc2)cc1`, the growth is 68.6% (inactive).
The same measure for `NCCCNc1nc2ccccc2c2c(=O)c3cc(OC(F)(F)F)ccc3sc12`: -69.8% (active); for `NS(=O)(=O)c1ccc(CCn2c(SCC(=O)N/N=C/c3cccnc3)nc3ccccc3c2=O)cc1`: 92.9% (inactive); for `O=C(O)c1ccc(-n2cc(CNc3cc(F)c(F)c(F)c3)c(-c3ccc(F)cc3)n2)cc1`: 115% (inactive).
In the case of `OC(CCCCCCCCC(O)CN1CCc2ccccc2C1)CN1CCc2ccccc2C1` (stereo not given) it was 127% (inactive); in that of `C[C@@]1(N2C(=O)OC[C@@H]2c2ccccc2)C(=O)N([C@H](CC(=O)N2CCC(N3CCCCC3)CC2)C(=O)NCc2cccc(C(F)(F)F)c2)[C@@H]1/C=C/c1ccccc1`, 23.7% (inactive); in that of `Cc1c2ncccc2nc2[nH]c3ccc(OCCN(C)C)cc3c12`, -34.7% (active).
The same measure for `O=C(CSc1nnc(-c2cccs2)n1-c1ccccc1)Nc1ccc(F)cc1`: 88.7% (inactive); for `O=C(Nc1cccc(-n2cc(-c3ccncc3)c(-c3ccc(Cl)c(O)c3)n2)c1)Nc1cc(C(F)(F)F)cc(C(F)(F)F)c1`: -23.9% (active); for `COc1ccc(-c2no[n+]([O-])c2Nc2ccccc2Br)cc1`: 93.3% (inactive).
Turning to `CN=C(N)N/N=C(\C)c1ccc2c(c1)Cc1cc(/C(C)=N/NC(N)=NC)ccc1-2`, the growth is -90.7% (active).
In the case of `O=[N+]([O-])c1cccc(-c2nc3sccn3c2-c2ccnc(NCCCNS(=O)(=O)c3ccc(Cl)cc3)n2)c1` it was 13.1% (inactive); in that of `O=C(Nc1cccc(-n2cc(-c3ccncc3)c(-c3ccc(O)c(Cl)c3)n2)c1)Nc1ccc(Cl)c(C(F)(F)F)c1`, 10% (inactive).
Consider `CC(C)n1c2ccc(Br)cc2c2c3c(c4c5ccccc5ccc4c21)C(=O)NC3=O`, for which the growth is 93.5% (inactive).

The record behind these values is PubChem BioAssay (NCI).
